# From ChEMBL document CHEMBL1157539, “Thousands of chemical starting points for antimalarial lead identification” (Nature, 2010)
# System: Plasmodium falciparum
# Experiment: GSK_TCMDC: Inhibition of Plasmodium falciparum Dd2 in whole red blood cells, using parasite LDH activity as an index of growth. Test compounds present at 2uM
# Format: functional
row,Structure (SMILES),Inhibition [%]
1,FC(F)(F)c1ccc(/C=C/c2cncnc2Nc2ccc3[nH]c(Cc4ccccc4)nc3c2)cc1,100
2,COc1cc(CN=C(S)NN=C(C)c2ccccn2)cc(OC)c1OC,92
3,Cc1noc(C)c1-c1ccc2c(Nc3nccc4ccccc34)c(C(N)=O)cnc2c1,99
4,Cc1noc(C)c1-c1cccc(CNCc2cccc(-c3ccc(-c4nc5cccc(C)c5[nH]4)s3)c2)c1.O=C(O)C(F)(F)F,75
5,Cl.N#Cc1ccc(NC(=O)Nc2ccc3c(c2)CCN(C2CCC2)CC3)cc1,11
6,Br.CC(CCON1C(N)=NC(N)=NC1(C)C)c1ccc(Cl)c(Cl)c1 (stereo unspecified),97
7,CCCCCNc1nc2nc(N)nc(N)c2nc1-c1ccccc1.Cl,0
8,COc1cccc(C(O)CNc2ccnc(Nc3ccc(Cl)cc3)n2)c1 (stereo unspecified),46
9,CC(C)CNCc1cccc(-c2ccc(CN(C(=O)NCCc3ccccc3)C3CCN(Cc4ccccc4)CC3)cc2)c1.O=C(O)C(F)(F)F,47
10,COc1ccc(-n2ccnc2SCC(=O)Nc2cc(Cl)ccc2OC)c(OC)c1,92
11,COC(=O)c1cc2cccc(NC[C@@H](C)NC[C@H](O)c3cccc(Cl)c3)c2[nH]1,99
12,O=C(O)C(F)(F)F.O=[N+]([O-])c1cccc(CNCC2CCN(Cc3ccc(Cl)c(Cl)c3)CC2)c1,41
13,Cc1ncc(CN2CCC(C(=O)Nc3ccc(-c4nc5ccccc5o4)cc3)CC2)s1,92
14,COc1ccccc1CCNC(=O)c1cnc(N2CCN(c3ccncc3)CC2)c(Cl)c1.O=C(O)C(F)(F)F,54
15,O=C(NCCN1CCCC1)N1CCCN(c2ncnc3cc(-c4ccc(F)cc4)sc23)CC1.O=C(O)C(F)(F)F,19
16,Cc1nc(-c2cccc3c(NC(=O)N4CCc5cc6nccc(N7CCN(C)CC7)c6cc54)cccc23)no1.Cl,97
17,COC(=O)[C@@H](NC(=O)[C@H](Cc1ccc(OC)c(OC)c1)Nc1ccc(C#N)c2ccccc12)c1ccc(O)cc1.O=C(O)C(F)(F)F,100
18,CCOC(=O)c1ccc(NC(=O)Nc2ccc(-c3ccc(-c4nc5cccc(C)c5[nH]4)s3)cc2)cc1,100

row,Structure (SMILES),Inhibition [%]
1,FC(F)c1nc2ccccc2n1-c1nc(N2CCOCC2)nc(N2CCOCC2)n1 [ZSTK-474],99
2,O=C(NCc1ccccc1)c1nn(CCCN2CCC(N3CCCC3)CC2)cc1-c1ccc(Cl)c(Cl)c1,89
3,CCOC(=O)c1c[nH]c2c(sc3cc(OC)ccc32)c1=O,93
4,O=C(Nc1cccc(CN2CCCN(Cc3ccc(O)cc3)CC2)c1)c1cc(F)cc(F)c1.O=C(O)C(F)(F)F,13
5,Cc1noc(C)c1-c1cccc(C(=O)NC2CCN(CCNC(=O)C(c3ccccc3)c3ccccc3)CC2)c1.O=C(O)C(F)(F)F,74
6,CC(C(=O)NC1CCN(c2ccnc(Nc3ccc(F)cc3)n2)C1)c1ccc(Cl)cc1 (stereo unspecified),90
7,O=C(O)C(F)(F)F.OCC1CCN(Cc2cccc(-c3ccc(-c4nc5cc(F)ccc5[nH]4)cc3)c2)CC1,86
8,COc1ccccc1-c1ccc(C(=O)NCC2CCCN(Cc3cccc(C(F)(F)F)c3)C2)s1.O=C(O)C(F)(F)F (stereo unspecified),37
9,O=C(Nc1cccc(-c2cccc(-c3nc4cc(C(F)(F)F)ccc4[nH]3)c2)c1)c1cccnc1Cl,58
10,Cc1c2c(nn1-c1ccccc1)C(c1ccccc1)N(c1ccccc1)C2=O (stereo unspecified),96
11,CCN(CC)/C(=N/C(=N)Nc1ccc(Br)cc1)NCCCCCCN/C(=N\C(=N)Nc1ccc(Br)cc1)N(CC)CC,95
12,Cl.O=C(NCCCCN1CCC(c2ccc3c(c2OCCO)CCCC3)CC1)c1ccc(-c2ccc(C(F)(F)F)cc2)cc1,38
13,CCN(CC)CCNC(=O)c1ccc(NC(=O)c2oc3c(Cl)cccc3c2C)cc1,68
14,COCCCNc1sc(S(=O)(=O)c2ccccc2)nc1S(=O)(=O)c1ccc(C)cc1,44
15,O=C(Nc1cccc(-c2cc3ccccc3[nH]2)c1)C1CCN(Cc2ccccc2O)CC1,25
16,C=CCC(C)n1ncc2c3c(N)nc(N)nc3ccc21 (stereo unspecified),95
17,COc1ccc(CNC2Cc3ccccc3C2)cc1-c1ccc(OC)c(S(=O)(=O)NCCN2CCCC2)c1.O=C(O)C(F)(F)F,97
18,COC(=O)Nc1cc(C(F)(F)F)ccc1N1CCCC(NS(=O)(=O)c2ccc(C(C)(C)C)cc2)C1 (stereo unspecified),90
